# Pol kappa inh-1 = blocks human DNA polymerase kappa activity; Q9UBT6; purified Pol kappa, fluorescent DNA synthesis assay, 10 min; Potency, µM (titrated, usually from 107 µM), for the others: top-dose activity, negative = inhibition, hits mostly inhibitors; 400,000 tested, 0.53% active; AID 588579; also: % is scaled to controls: 0 for no effect and ±100 for the full control effect
#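 Inhibition of 10 nM Pol kappa is measured by a fluorescent read-out at 0 and 10 min following addition of 50 nM substrate (final), with a 15-min room-temperature compound preincubation.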
# Pol eta inh-1 = DNA polymerase eta (human) inhibition | Q9Y253 | recombinant Pol eta, fluorescent DNA replication assay | Potency, µM (highest dose often 114 µM), for inactives: at the top dose activity change, negative = inhibition, actives largely listed as inhibitors | 390,000 tested, 1.2% active | AID 588591; also: % is scaled to controls: 0 for no effect and ±100 for the full control effect
#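 Fluorescent replication assay: 50 nM final substrate added after a 15 min room-temperature compound preincubation with 10 nM enzyme. Signal taken at 0 min and again at 10 min.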
# FEN1 inh-1 = human FEN1 inhibition; Recombinant FEN1 flap cleavage, fluorescence, 15 min; 390,000 tested, 0.35% active; P39748; AID 588795; Potency, µM (doses to about 114 µM), inactives show top-dose activity change, negative = inhibition, usual class: inhibitors; also: % is scaled to controls: 0 for no effect and ±100 for the full control effect; nearly all actives have a fitted effect of over 65% in size
#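 Compounds are tested as a concentration series against 10 nM FEN1; after a 15 min room-temperature preincubation, 50 nM substrate starts cleavage, with plate reads at 0 and 15 min. Normalized responses are fitted by a Hill equation.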
# POLB inh = inhibitors of human DNA polymerase beta. P06746. Potency, µM (series often up to 114 µM), without a hit: at the highest dose activity change, negative = inhibition, hits mostly inhibitors. 340,000 tested, 1.3% active. Pol beta primer extension/strand displacement, fluorescence kinetic; also: % is scaled to controls: 0 for no effect and ±100 for the full control effect
#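 Preincubation: enzyme (10 nM) with compound, 15 min, RT. Reaction: substrate added to 50 nM final. Reads: 0 and 10 min. Analysis: normalized, Hill fit.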
# Pol iota inh = blocks human DNA polymerase iota activity. AID 588590. Q9UNA4. Pol iota fluorescent replication assay, 10 min. Potency, µM (titrated, usually from 115 µM), inactives show top-dose activity, negative = inhibition, actives largely listed as inhibitors. 390,000 tested, 1% active
# Target sequence (Q9UNA4 whole entry, looked up): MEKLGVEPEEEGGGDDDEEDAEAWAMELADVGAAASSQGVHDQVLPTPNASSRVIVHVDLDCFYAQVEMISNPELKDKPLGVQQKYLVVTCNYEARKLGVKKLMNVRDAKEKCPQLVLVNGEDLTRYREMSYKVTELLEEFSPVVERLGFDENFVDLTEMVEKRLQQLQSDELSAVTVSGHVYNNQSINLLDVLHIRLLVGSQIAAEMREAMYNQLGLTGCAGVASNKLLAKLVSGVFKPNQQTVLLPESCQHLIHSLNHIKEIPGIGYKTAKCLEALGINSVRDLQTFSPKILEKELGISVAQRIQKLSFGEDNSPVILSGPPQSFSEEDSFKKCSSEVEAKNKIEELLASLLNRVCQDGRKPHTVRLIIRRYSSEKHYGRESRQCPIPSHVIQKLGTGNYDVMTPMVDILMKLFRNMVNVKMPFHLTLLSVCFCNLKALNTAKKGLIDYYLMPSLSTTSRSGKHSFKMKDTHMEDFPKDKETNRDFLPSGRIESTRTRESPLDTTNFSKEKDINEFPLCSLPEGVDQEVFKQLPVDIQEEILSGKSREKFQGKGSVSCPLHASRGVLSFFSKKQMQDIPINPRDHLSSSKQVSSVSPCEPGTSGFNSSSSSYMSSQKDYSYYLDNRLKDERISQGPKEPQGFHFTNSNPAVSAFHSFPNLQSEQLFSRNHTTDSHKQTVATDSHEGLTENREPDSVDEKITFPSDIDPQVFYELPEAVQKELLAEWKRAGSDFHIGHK
#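 Fluorescent replication assay read twice, at 0 min and 10 min after adding 50 nM (final) substrate. Enzyme (10 nM) and compounds were first incubated 15 min at room temperature; enzyme-free buffer wells were negative controls.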
# TDP1 inh = blocks human tyrosyl-DNA phosphodiesterase 1. Potency, µM (series often up to 130 µM), without a hit: at the top dose activity change, negative = inhibition, actives largely listed as inhibitors. 350,000 tested, 0.28% active. AID 485290. recombinant TDP1, AlphaScreen DNA substrate cleavage; also: % is scaled to controls: 0 for no effect and ±100 for the full control effect; nearly all actives have a fitted effect of over 40% in size
#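 Tdp1 1 nM final; 15 min RT w/ cpd; substrate 15 nM, 5 min; beads 10 ug/ml, 10 min; AlphaScreen read. Neg ctrl: no enzyme.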
# PGK validate = validation of Trypanosoma brucei phosphoglycerate kinase inhibitors; Potency, µM (top dose mostly 57.5 µM), without a hit: at the top dose activity change, negative = inhibition, usual class: inhibitors; shares compounds with Pol kappa inh-1; AID 686980; TbPGK coupled GAPDH assay, Kinase-Glo luminescence; 500 tested, 79% active; also: % is scaled to controls: 0 for no effect and ±100 for the full control effect; nearly all actives have a fitted effect of over 65% in size
# POLI cherry-pick = Human Pol iota inhibitor confirmatory assay | 1,500 tested, 77% active | shares compounds with Pol kappa inh-1 | Potency, µM, most hits filed as inhibitors | Pol iota primer extension, TAMRA/BHQ fluorescence
# Pol kappa inh-2 = confirmation of human DNA polymerase kappa inhibitors; shares compounds with Pol eta inh-1; 920 tested, 76% active; purified Pol-kappa, fluorescent strand-displacement substrate; Potency, µM, most hits filed as inhibitors
# Pol eta inh-2 = Pol eta (human) inhibition, cherry-pick confirmation. Pol eta primer extension, TAMRA/BHQ fluorescence, 10 min. 2,600 tested, 64% active. AID 720502. shares compounds with Pol eta inh-1. Potency, µM, most hits filed as inhibitors
# FEN1 inh-2 = confirmation of human FEN1 inhibitors; 880 tested, 79% active; Potency, µM, actives largely listed as inhibitors; FEN1 flap cleavage, TAMRA/BHQ2 fluorogenic DNA substrate; shares compounds with FEN1 inh-1; also: nearly all actives have a fitted effect of over 60% in size
# An asterisk follows results filed as active; ? = inconclusive; . = no result given; ! = repeats disagree; [ ] = dose if it differs, or a comment. The list is not random: actives were taken first. Their share in the collection is about 2.4%. Calls follow the shape of the dose curve; as a rule, active = well fitted curve in the direction sought with a large enough effect; inconclusive = small, poorly fitted or top-dose-only effect, or another doubt; inactive = no such curve, though single readings can be large; an effect the other way counts as inactive or inconclusive. Potency is read from the fitted curve at half-maximal effect.
SMILES,Pol kappa inh-1,Pol eta inh-1,FEN1 inh-1,POLB inh,Pol iota inh,TDP1 inh,POLI cherry-pick,Pol eta inh-2,FEN1 inh-2,others
COc1ccccc1/C=C1\C(=O)NC(=S)N(c2ccccc2)C1=O,-3.6%,-19.5%,12.7%,2.1%,?,.,.,.,.,
CC[n+]1c(-c2ccccc2)c2cc(N)ccc2c2ccc(N)cc21,20µM*,4.47µM*,12.6µM*,.,39.8µM*,9.2%,15*,?,16.9*,Pol kappa inh-2=9.47*
CC[n+]1c(/C=C/C=C/c2ccc(N(C)C)cc2)sc2ccccc21,-32.1%,?,50.1µM*,-0.6%,76.2%,2.7%,.,.,37.9*,PGK validate=?
C[C@H](CCC(=O)O)[C@H]1CC[C@@H]2[C@H]3CC[C@H]4C[C@H](O)CC[C@]4(C)[C@@H]3CC[C@@]21C,-12.4%[19.4 µM],.,.,.,.,?,.,.,.,
CN(C)[C@@H]1C(=O)C(C(N)=O)=C(O)[C@@]2(O)C(=O)C3=C(O)c4c(O)cccc4[C@@](C)(O)[C@H]3[C@H](O)[C@@H]12,2.82µM*,3.98µM*,11.2µM*!,2.82µM*,?,.,9.47*,26.9*,75.7*,Pol kappa inh-2=8.44*
NNC(N)=S,.,.,.,.,.,12.7%,.,.,.,
O=C1NC(=S)N(c2ccccc2)C(=O)/C1=C/c1ccco1,2.51µM*,0.794µM*,8.91µM*,10µM*,1.58µM*,.,0.474*,0.757*,16.9*,PGK validate=0.326µM*;Pol kappa inh-2=0.67*
CCOc1cccc(N2C(=O)/C(=C/c3ccco3)C(=O)NC2=S)c1,22.4µM*,3.16µM*,22.4µM*,7.94µM*,?,.,9.47*,15.1*,42.6*,PGK validate=9.19µM*
CC(C)C[C@H](NC(=O)[C@@H](N)Cc1ccccc1)C(=O)N[C@@H](Cc1ccccc1)C(=O)N[C@@H](CCC(N)=O)C(=O)N1CCC[C@H]1C(=O)N[C@@H](CCC(N)=O)C(=O)N[C@@H](CCCN=C(N)N)C(=O)N[C@@H](Cc1ccccc1)C(N)=O,15.7%[60.1 µM],.,.,.,.,8.9%,.,.,.,
COc1ccc(CN2C(=O)NC(=O)/C(=C/c3ccc([N+](=O)[O-])s3)C2=O)cc1,22.4µM*,14.1µM*,14.1µM*,22.4µM*,?,5.1%,23.8*,5.36*,16.9*,
CC(C)c1ccc(N2C(=O)NC(=O)/C(=C\c3cnc(-c4ccccc4)nc3)C2=O)cc1,-10.5%,-4.4%,-11.4%,23.7%,-9.8%,-7.8%,.,.,.,
O=C1NC(=O)N(Cc2ccc(F)cc2)C(=O)/C1=C\c1ccc([N+](=O)[O-])s1,31.6µM*,28.2µM*,25.1µM*,?,14.1µM*,3.9%,42.3*,16.9*,6.75*,
CCC1COC(Cn2cncn2)(c2ccc(Cl)cc2Cl)O1 (stereo not drawn),-19.2%[60.1 µM],.,.,.,.,3.6%,.,.,.,
O=C1NC(=O)N(c2cccc(Cl)c2)C(=O)/C1=C\c1ccc(Sc2nc3ccccc3[nH]2)o1,22.4µM*,17.8µM*,44.7µM*,31.6µM*,?,.,75.2*,26.9*,?,
CC(C)(Oc1ccc(Cl)cc1)C(=O)OCC(=O)N1CCN(c2ccccc2)CC1,-14.2%,-14.1%,-8.6%,.,46.4%,4.2%,.,.,.,
O=C(O)C(Cl)(Cl)Br,.,.,.,.,.,7.6%,.,.,.,

# From PubChem BioAssay
